Results reported in PubChem BioAssay (EPA / NIEHS).
Results filed as inconclusive are left out. Activity calls are given as the source filed them. Rule for the calls, unless noted: active = hit-call score of the fitted dose curve at least 0.9, where 1 is the maximum; inactive = score below 0.9.

Legend:
[1] = target: Ratio of Nucleoli Translocation and Cytoplasm, AR (gene 367) (UniProt P10275); test: UPITT_HCI_U2OS_AR_TIF2_Nucleoli_Cytoplasm_Ratio_Agonist: University of Pittsburgh U2OS Androgen Receptor-Transcriptional Intermediary Factor 2 (AR-TIF2) Agonism High Content Imaging Assay for Ratio of Nucleoli Translocation and Cytoplasm (AID 2284000; active = hit-call score of the fitted dose curve at least 0.9, where 1 is the maximum;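 note: hits raise the red nucleolar to cytoplasm ratio above vehicle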)
Summary of the method: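 Compounds tested at 20 uM final in primary screen (0.2% DMSO) and 0.195-50 uM final in dose-response (0.5% DMSO). Imaging of human U2OS cells bearing RFP-AR and GFP-TIF2; endpoint is nucleoli/cytoplasm red signal ratio, positive direction relative to DMSO.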

[2] = CCTE_Simmons_MITO_basal_resp_rate: CCTE's HepG2 Seahorse XF Respirometric Screening Assay at Basal Respiratory State, Simmons Lab (AID 2284001); conditions: actives raise or lower the signal
Summary of the method: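 Basal-phase OCR in HepG2 cells, read at 6-min intervals across a 72-min run, with test compound injected at 125 nM–100 uM final (7 points). Fitted both directions against DMSO; three biological replicates per concentration.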

[3] = CCTE_Simmons_MITO_max_resp_rate: CCTE's HepG2 Seahorse XF Respirometric Screening Assay at Maximal Respiratory State [uncoupled], Simmons Lab (AID 2284002); conditions: actives raise or lower the signal
Summary of the method: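 Read-out is oxygen consumption rate at maximal respiration, taken after FCCP uncoupling of compound-treated HepG2 cells. Seven final concentrations from 125 nM to 100 uM were tested, each in three biological replicates.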

[4] = CCTE_Simmons_MITO_inhib_resp_rate: CCTE's HepG2 Seahorse XF Respirometric Screening Assay at Inhibited Respiratory State [full ETC block], Simmons Lab (AID 2284006); conditions: actives raise or lower the signal
Summary of the method: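 OCR read-out in the inhibited phase following rotenone/antimycin A, after compound and FCCP injections, in HepG2 cells. Seven concentrations (125 nM to 100 uM final), three biological replicates, 6-min cycles over 72 min; DMSO baseline.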

[5] = CCTE_Shafer_MEA_acute_spike_number: CCTE's Neural Acute Assay for Total Number of Spikes, Shafer Lab (AID 2284008);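 for AC50: curve fitted for decrease in spike count so AC50 reflects inhibitors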
Summary of the method: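 Read-out is the total spike count over 40 min, expressed as percent change from each well's own pre-treatment baseline and fitted in the loss direction against DMSO. Rat cortical neurons were exposed at 0.03-40 uM on DIV 13 or 15.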

[6] = CCTE_Shafer_MEA_acute_firing_rate_mean: CCTE's Neural Acute Assay for Mean Firing Rate, Shafer Lab (AID 2284009);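 note: analyzed for loss of signal so actives lower firing rate relative to DMSO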
Summary of the method: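 Primary rat cortical neurons on 16-electrode MEA wells were exposed on DIV 13 or 15 to compound (0.03-40 uM). Spike counts per recording time, averaged over electrodes, were compared between 40-min baseline and 40-min post-exposure recordings as percent change.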

[7] = CCTE_Harrill_HTTr_Viability_MCF7: CCTE's 6-hour Cell Viability Assessment for the High-Throughput Transcriptomics (HTTr) Platform, in MCF-7 cells cultured in DMEM + 10% fetal bovine serum, Harrill Lab (AID 2284010)
Summary of the method: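 PI exclusion, high-content imaging; 8-pt dilution series, 6 h exposure; bidirectional fit vs DMSO (neg. ctrl/baseline); gain of signal = loss of membrane integrity.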

[8] = CCTE_Harrill_HTTr_CellCount_MCF7: CCTE's Cell Proliferation Assessment for the High-Throughput Transcriptomics (HTTr) Platform, Harrill Lab (AID 2284012; active = hit-call score of the fitted dose curve at least 0.9, where 1 is the maximum;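 note: count of Hoechst-stained nuclei per well by high-content imaging in MCF-7 cells; cells exposed to compound for six hours; intended direction is loss of nuclei count meaning fewer cells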)
Summary of the method: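 Readout: Hoechst nuclear count by high-content imaging. MCF-7, 8-point dilution series, 6 h exposure. Bidirectional fit vs DMSO baseline.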

[9] = CCTE_Shafer_MEA_acute_burst_number: CCTE's Neural Acute Assay for Single-Electrode Bursts, Shafer Lab (AID 2284013)
Summary of the method: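 Primary rat cortical neurons on 16-electrode MEA wells, DIV 13 or 15, exposed to compound (0.03-40 uM; ≥3 wells); 40-min recordings at 37 C before and after treatment. Burst count expressed as percent change from baseline, DMSO as negative control.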

[10] = CCTE_Shafer_MEA_acute_per_burst_spike_number_mean: CCTE's Neural Acute Assay for Average Number of Spikes Per Burst, Shafer Lab (AID 2284015);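 note: hits are decreases in mean spikes per burst versus baseline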
Summary of the method: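 We recorded spontaneous network firing of rat cortical neurons for 40 min before and 40 min during exposure to compound at 0.03-40 uM, at 37 C. Spikes were detected adaptively at 8x rms noise, and the change in average spikes per burst was fitted against DMSO.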

[11] = CCTE_Shafer_MEA_acute_interburst_interval_mean: CCTE's Neural Acute Assay for Mean Interburst Interval, Shafer Lab (AID 2284016);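 note: percent change of mean interburst interval versus each well's own pre-dose baseline; curves fitted for decrease in interburst interval relative to DMSO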
Summary of the method: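 MEA recording of spontaneous network bursting in primary rat cortical cultures; mean interburst interval was compared before and after a 40-min compound exposure (0.03-40 uM) and expressed as percent change, relative to DMSO.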

[12] = CCTE_Shafer_MEA_acute_burst_percentage_mean: CCTE's Neural Acute Assay for Percentage of Spikes in a Burst, Shafer Lab (AID 2284017);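 for AC50: curve fitted for loss of signal so potency reflects decreased burst percentage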
Summary of the method: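 Compounds were tested at 0.03-40 uM on primary rat cortical neuron networks grown over microelectrodes, with at least three wells per compound. Spontaneous firing was recorded for 40 min before and 40 min after dosing, and the change in burst percentage was computed per well.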

[13] = CCTE_Shafer_MEA_acute_burst_percentage_std: CCTE's Neural Acute Assay for Standard Deviation of Burst Percentage, Shafer Lab (AID 2284018);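 note: fitted in the negative direction so actives lower burst percentage SD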
Summary of the method: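 Value is percent change from baseline in the across-electrode SD of spikes-in-bursts percentage, wells with >/= 10 active electrodes. Acute 40-min exposure to 0.03-40 uM on DIV 13 or 15 rat cortical cultures, recorded at 37 C after 40-min baseline.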

[14] = CCTE_Shafer_MEA_acute_per_network_burst_spike_number_mean: CCTE's Neural Acute Assay for Average Number of Spikes in a Network Burst, Shafer Lab (AID 2284019);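 for AC50: curve fitted for loss of signal so actives reduce spikes per network burst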
Summary of the method: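 Percent change from baseline in mean spikes per network burst, spikes detected at 8x rms noise. Each compound at 0.03-40 uM in at least three wells of rat cortical cultures, recorded 40 min before and 40 min during exposure.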

[15] = CCTE_Shafer_MEA_acute_per_network_burst_electrodes_number_mean: CCTE's Neural Acute Assay for Mean Number of Electrodes in a Network Burst, Shafer Lab (AID 2284021);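 note: curves fitted for decreases only so hits reduce electrodes per burst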
Summary of the method: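 Primary rat cortical networks, mwMEA, 37 C. 20 min stabilization, 40 min baseline, compound 0.03-40 uM, 40 min re-record. Wells need >=10 active electrodes; percent change per well, negative fitting direction.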

[16] = CCTE_Shafer_MEA_acute_network_burst_percentage: CCTE's Neural Acute Assay for Percentage of Network Bursts, Shafer Lab (AID 2284022);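 note: curves fitted for loss so actives lower network burst percentage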
Summary of the method: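 Readout is the fraction of spikes falling in network bursts, expressed as per-well percent change from a 40-min pre-exposure baseline. Primary rat cortical neurons on MEA were exposed to 0.03-40 uM compound on DIV 13 or 15 and recorded for 40 min at 37 C.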

[17] = CCTE_Shafer_MEA_acute_cross_correlation_area: CCTE's Neural Acute Assay for Area of Cross Correlation, Shafer Lab (AID 2284024);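 note: rat primary cortical neuron networks on 48-well MEA at DIV 13 or 15 with 40 min exposure; area under pooled inter-electrode spike cross-correlation near zero lag as percent change from own baseline; curves fitted for loss of cross-correlation area so actives lower synchrony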
Summary of the method: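 Plates equilibrated 20 min at 37 C, then 40 min baseline was recorded, compound was added (0.03-40 uM), and a further 40 min was recorded. Wells needed ≥10 active electrodes (≥5 spikes/min) on exposure day.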

[18] = CCTE_Harrill_HTTr_Apoptosis_MCF7: CCTE's 6-hour Apoptosis Assessment for the High-Throughput Transcriptomics (HTTr) Platform, in MCF-7 cells cultured in DMEM + 10% fetal bovine serum, Harrill Lab (AID 2284011)
Summary of the method: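 MCF-7 (DMEM + 10% FBS), 384-well; 8-pt dilution series, 6 h chemical exposure; caspase-3/7 activation via CellEvent Caspase 3/7 Green, HCI; bidirectional fit vs DMSO.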

Measured: AC50

Chain of Ratio of Nucleoli Translocation and Cytoplasm, AR (gene 367) (P10275 whole entry, looked up): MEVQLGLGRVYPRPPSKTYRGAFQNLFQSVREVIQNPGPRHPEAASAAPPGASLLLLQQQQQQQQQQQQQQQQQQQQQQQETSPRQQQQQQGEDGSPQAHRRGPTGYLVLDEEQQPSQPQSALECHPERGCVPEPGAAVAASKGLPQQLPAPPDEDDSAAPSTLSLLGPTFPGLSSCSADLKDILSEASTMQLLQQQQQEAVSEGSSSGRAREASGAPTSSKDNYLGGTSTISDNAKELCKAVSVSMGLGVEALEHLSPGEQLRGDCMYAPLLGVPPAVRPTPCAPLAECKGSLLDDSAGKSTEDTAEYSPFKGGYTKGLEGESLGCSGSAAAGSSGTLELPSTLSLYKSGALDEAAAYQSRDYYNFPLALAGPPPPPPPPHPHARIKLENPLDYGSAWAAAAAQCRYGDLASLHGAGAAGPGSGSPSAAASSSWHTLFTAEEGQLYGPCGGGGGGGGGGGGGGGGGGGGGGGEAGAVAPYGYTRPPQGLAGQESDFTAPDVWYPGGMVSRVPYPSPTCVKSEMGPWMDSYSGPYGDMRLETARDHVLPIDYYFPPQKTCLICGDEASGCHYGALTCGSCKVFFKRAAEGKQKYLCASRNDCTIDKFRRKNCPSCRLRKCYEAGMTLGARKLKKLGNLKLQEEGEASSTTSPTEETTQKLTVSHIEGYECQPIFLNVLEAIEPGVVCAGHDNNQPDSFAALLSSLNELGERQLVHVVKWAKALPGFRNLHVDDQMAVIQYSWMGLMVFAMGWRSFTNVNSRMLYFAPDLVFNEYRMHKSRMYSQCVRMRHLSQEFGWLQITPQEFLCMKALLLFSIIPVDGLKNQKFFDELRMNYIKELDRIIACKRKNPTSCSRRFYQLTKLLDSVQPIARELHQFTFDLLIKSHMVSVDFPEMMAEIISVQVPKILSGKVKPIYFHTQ

CC(C)N1C(=O)N(c2ccccc2)CSC1=NC(C)(C)C
active: [5] 5.21 µM | [6] 5.27 µM | [9] 4.94 µM | [10] 20 µM | [12] 20 µM | [14] 13.5 µM | [15] 17.4 µM | [16] 26.5 µM
inactive: [1] | [2] | [3] | [4] | [7] | [8] | [11] | [13] | [17]

COC(=O)c1c(C(F)F)nc(C(F)(F)F)c(C2=NCCS2)c1CC(C)C
inactive: [1] | [7] | [8]

Cc1cnc(C2=NC(C)(C(C)C)C(=O)N2)c(C(=O)O)c1 (stereo unspecified)
inactive: [1] | [7] | [8]

CC(C)(C)C(=O)C(Oc1ccc(Cl)cc1)n1cncn1 (stereo unspecified)
active: [2] 40.6 µM | [3] 47.2 µM
inactive: [4] | [7] | [18] | [8]

COCC(C)N(C(=O)CCl)c1c(C)csc1C (stereo unspecified)
inactive: [3] | [4] | [7]
active: [2] 55.3 µM

CCOP(=O)(OCC)Oc1nc(Cl)c(Cl)cc1Cl
inactive: [1] | [4] | [7] | [18] | [8] | [9] | [11] | [16] | [17]
active: [2] 29.6 µM | [3] 49.8 µM | [5] 3.95 µM | [6] 3.95 µM | [10] 0.00298 µM | [12] 34.9 µM | [13] 32.5 µM | [14] 0.00674 µM | [15] 0.0114 µM

Cc1ccc(N=CN(C)C=Nc2ccc(C)cc2C)c(C)c1
active: [5] 0.126 µM | [6] 0.125 µM | [10] 0.308 µM | [11] 0.16 µM | [14] 0.427 µM | [16] 20 µM
inactive: [2] | [3] | [4] | [7] | [18] | [8] | [9] | [12] | [13] | [15] | [17]

CCCCOCN(C(=O)CCl)c1c(CC)cccc1CC
inactive: [1] | [7] | [18] | [8]

COCC(=O)N(c1c(C)cccc1C)C(C)C(=O)OC (stereo unspecified)
active: [2] 36.2 µM
inactive: [3] | [4] | [5] | [6] | [7] | [9] | [10] | [11] | [12] | [13] | [14] | [15] | [16] | [17]

N#Cc1c[nH]cc1-c1cccc2c1OC(F)(F)O2
inactive: [4] | [7] | [9] | [11] | [14] | [15] | [16] | [17]
active: [2] 77.1 µM | [5] 4.28 µM | [6] 4.27 µM | [10] 20 µM | [12] 20 µM | [13] 32.4 µM
